# Values without a mark were called inactive. Active and inactive are the calls of the source.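 How the source made its calls: active means thallium flux through the channel raised or lowered by more than 3 SD from vehicle-only wells, actives on both sides; inactive means the rest.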
# System: R275C/Slo1WT/beta2
# Test: modulators of BK channel variants, profiling panel, selectivity assay, cell-based, U2OS BacMam, thallium flux, beta subunits (AID 1259406);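 further: initial slope of Thallos dye fluorescence rise after thallium is added; log ratio against the mean of 0.3% DMSO vehicle wells on the same plate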
# Settings: at 30 µM
row,SMILES,log fold change Tl+ flux
1,N#Cc1ccc(NCCc2ccccn2)c([N+](=O)[O-])c1,0.0168
2,Cc1cc(CNCC(O)C(F)(F)F)no1 (stereo not given),0.0726
3,CSC(NCc1cccnc1)=C(C#N)S(=O)(=O)c1ccc(Cl)cc1,0.0289
4,Cc1c(C(=O)Nc2ccc(N3CCOCC3)c(Cl)c2)cnn1-c1ccc(F)cc1,0.000473
5,Cc1nc(C)c(C(=O)O)c(-c2ccsc2)c1C(=O)O,0.0152
6,CCCCCCCCCCCC(=O)N1CC(=O)NC(=O)C1,0.0104
7,Cc1cccc(N=Cc2cc(Cl)cc(Cl)c2O)c1C,-0.00626
8,Cc1ccc(I)cc1[N+](=O)[O-],-0.00671
9,Cc1ccccc1C=C1N=C(c2ccccc2)OC1=O,0.0353
10,O=C(NNc1c(Cl)cccc1Cl)c1csc(Cc2c(Cl)cccc2Cl)n1,0.0322
11,CCSc1n[nH]c(=S)s1,0.00702
12,COc1cc(C(F)(F)F)nc2ccc(C#CCOC(=O)Nc3cccc(Cl)c3)cc12,0.0405
13,CC12CCC(c3c1nn(-c1ccccc1)c3C(F)(F)F)C2(C)C (stereo not given),-0.0353
14,COC(=O)C1=C(C)NC(C)=C(C(=O)OC)C1c1ccccc1,0.0172
15,O=C(C(=NN=Cc1ccc2c(c1)OCO2)c1ccccc1)c1ccccc1,-0.0825
16,COc1ccc(Cl)cc1N1C(=O)C=C(c2ccccc2)C1=O,-0.0335
17,O=c1[nH]nc(N2CCSCC2)[nH]1,0.014
18,Clc1ccc(-c2nc(-c3cnccn3)no2)cc1,0.0471
19,NNC(=O)Cc1csc2nc(-c3ccccc3)nn12,0.0322
20,CN(C)C=Nc1cc(Cl)c(-n2cccc2)cc1Oc1ccc(Cl)cc1,-0.0144

row,SMILES,log fold change Tl+ flux
1,Oc1ccccc1C=NCCN=Cc1ccccc1O,0.0616
2,CC(C)(C)OC(=O)N1CCC(c2nc(-c3ccc(Cl)s3)cs2)CC1,0.0374
3,O=S(=O)(Cc1nc(-c2ccc3c(c2)OCCO3)cs1)c1ccccn1,-0.0322
4,Cn1c(SCCS(=O)(=O)c2ccc(OC(F)(F)F)cc2)nnc1C(F)(F)F,-0.0104
5,Cc1ccc(S(N)(=O)=O)c(I)c1,-0.0513
6,O=C(Nc1ccc(OC(F)(F)F)cc1)OC1CN(C(c2ccccc2)c2ccccc2)C1,-0.0244
7,CCN1CCC(O)(C#Cc2ccccc2)CC1,0.0236
8,COC(=O)c1ccc(C=Cc2cccc(Cl)c2)s1,-0.104 (active)
9,CCc1[nH]c(=S)[nH]c(=O)c1C#N,0.0561
10,O=C(CC1SC(=NC2CC3C=CC2C3)NC1=O)Nc1ccccc1Cl (stereo not given),-0.0439
11,O=S(=O)(Cc1nc(C=Cc2cc(C(F)(F)F)cc(C(F)(F)F)c2)no1)c1ccc(Cl)cc1,0.00318
12,O=C1CSC(=S)N1N=Cc1cccnc1,-0.022
13,O=C(NC1CCSC1)c1ccccc1NS(=O)(=O)c1ccccc1 (stereo not given),-0.0155
14,CCOC(=O)c1nn(-c2ccc(C(C)(C)C)cc2)c(=O)c(C#N)c1C,-0.0278
15,O=C(NNC(=O)c1ccc2nonc2c1)c1cccc(C(F)(F)F)c1,-0.0326
16,CCOC(=O)C(C)Oc1ccc(NS(=O)(=O)c2cc(OC)ccc2OC)cc1Cl (stereo not given),-0.0391
17,O=C(Nc1ccc(-n2ccc(C(F)(F)F)n2)cc1)C1=Cc2cc(Cl)ccc2OC1,-0.0341
18,CC(=O)c1sc(SCc2ccc(Cl)cc2)c2c1CC(C)(C)CC2=O,0.00246
19,Cc1cc(-c2nn(C)c(=O)c3ccccc23)cc(C)c1O,-0.0205
20,Cn1ncc2ccccc2c1=O,0.00701

# — PubChem BioAssay
